Laboratory results reported in PubChem BioAssay (NCATS).
Inconclusive results are not listed. Activity calls are given as the source filed them. Unless noted, calls follow the shape of the dose curve; as a rule, active = well fitted curve in the direction sought with a large enough effect; inconclusive = small, poorly fitted or top-dose-only effect, or another doubt; inactive = no such curve, though single readings can be large; an effect the other way counts as inactive or inconclusive.

Columns and labels:
[1] = biological target: Lysosomal acid glucosylceramidase (Homo sapiens) (UniProt P04062); experiment: Glucocerebrosidase-p2 (AID 348; in the data active = potency below about 10 µM; also: potency is read from the fitted curve at half-maximal effect); conditions: purified GBA, blue fluorogenic substrate, 40 min
Lysosomal acid glucosylceramidase (Homo sapiens), sequence (P04062 whole entry, looked up): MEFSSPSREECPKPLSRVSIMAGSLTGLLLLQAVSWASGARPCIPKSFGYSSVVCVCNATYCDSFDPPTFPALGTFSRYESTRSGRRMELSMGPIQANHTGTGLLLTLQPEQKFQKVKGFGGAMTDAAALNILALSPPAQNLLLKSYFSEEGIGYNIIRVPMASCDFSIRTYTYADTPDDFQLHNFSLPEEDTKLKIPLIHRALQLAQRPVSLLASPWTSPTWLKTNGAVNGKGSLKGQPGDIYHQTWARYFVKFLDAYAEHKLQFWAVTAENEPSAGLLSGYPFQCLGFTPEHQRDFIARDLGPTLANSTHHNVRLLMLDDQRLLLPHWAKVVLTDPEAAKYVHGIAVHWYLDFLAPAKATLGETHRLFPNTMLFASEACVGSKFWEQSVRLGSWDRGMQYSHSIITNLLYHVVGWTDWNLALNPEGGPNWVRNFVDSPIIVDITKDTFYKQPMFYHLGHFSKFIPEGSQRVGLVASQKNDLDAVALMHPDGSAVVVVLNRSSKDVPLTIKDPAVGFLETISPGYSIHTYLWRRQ
Method in brief: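 Normal human glucocerebrosidase (0.2 nM) with blue fluorogenic substrate (80 uM final) in citrate/phosphate pH 5.9 with 10mM sodium taurocholate, 0.01% tween-20; 40 min RT, NaOH/glycine stop; fluorescence Ex 365/Em 440; AC50 from a titration from 0.6 nM upwards.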

[2] = AP1 Signaling Pathway (AID 357; active = well fitted curve in either direction with a large enough effect, not every such curve was filed as active;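 also: ME-180 reporter cells stimulated with EGF at its EC50 level; % is scaled to controls: 0 for no effect and ±100 for the full control effect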); conditions: ME-180 AP-1-bla reporter, EGF-induced, beta-lactamase ratio, 5 h; at 7.69 µM (top of the series) unless noted
Method in brief: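 Read-out was the 460nm/530nm emission ratio (excitation 405nm) after CCF4 loading for 2.5 hours at room temperature. Cells carried an AP-1-driven beta-lactamase reporter, were stimulated with EC50 EGF plus compound for 5 hours, and AC50 values came from titrations.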

[3] = biological target: Cytochrome P450 1A2 (Homo sapiens) (UniProt P05177); experiment: p450-cyp1a2 (AID 410; calls by dose curve; also: potency is read from the fitted curve at half-maximal effect); conditions: recombinant CYP1A2, luciferin-ME demethylation, luminescence; series mostly up to 57 µM
Cytochrome P450 1A2 (Homo sapiens), sequence (P05177 whole entry, looked up): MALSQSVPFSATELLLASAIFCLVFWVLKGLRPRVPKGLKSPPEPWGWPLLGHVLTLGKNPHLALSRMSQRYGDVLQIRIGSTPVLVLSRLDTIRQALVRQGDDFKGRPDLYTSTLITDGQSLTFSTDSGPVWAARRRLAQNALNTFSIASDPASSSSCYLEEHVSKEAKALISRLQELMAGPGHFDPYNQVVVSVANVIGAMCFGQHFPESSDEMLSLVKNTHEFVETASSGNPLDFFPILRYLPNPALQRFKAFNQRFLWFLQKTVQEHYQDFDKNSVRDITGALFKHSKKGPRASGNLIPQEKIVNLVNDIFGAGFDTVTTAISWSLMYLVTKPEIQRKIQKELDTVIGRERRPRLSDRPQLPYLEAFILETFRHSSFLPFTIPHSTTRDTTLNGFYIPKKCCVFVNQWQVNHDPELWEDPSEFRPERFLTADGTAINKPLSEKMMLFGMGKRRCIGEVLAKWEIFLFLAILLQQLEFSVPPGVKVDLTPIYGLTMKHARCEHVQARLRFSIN
Method in brief: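 Luminescent demethylation readout: Luciferin-ME (100uM, equal to Km) turned over by 20nM CYP1A2 for 60 min at room temperature after NADPH regeneration addition, following 10 min compound preincubation. Normalization used 57 uM furafylline as full inhibition.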

[4] = NFAT Signaling Pathway (AID 444; active = well fitted curve in either direction with a large enough effect, not every such curve was filed as active;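 also: carbachol stimulus at about its EC50 of 1 µM final; % is scaled to controls: 0 for no effect and ±100 for the full control effect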); conditions: Jurkat NFAT-bla M1, carbachol, beta-lactamase ratio, 5 h; at 7.69 µM (top of the series) unless noted
Method in brief: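 Jurkat cells with NFAT-driven β-lactamase reporter and co-expressed M1 receptor, stimulated with carbachol (final 1 uM, ~EC50), compound titration, 5 h at 37 °C. CCF4 loaded 1 h at RT; 460/530 nm ratio gave %activity and AC50.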

[5] = biological target: Glucocorticoid receptor (Homo sapiens) (UniProt P04150); experiment: GR-GFP Redistribution (AID 450;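 active = compounds whose dose series gives a full or clear partial fitted curve of increased nuclear translocation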; also: potency is read from the fitted curve at half-maximal effect); conditions: U2OS GR-GFP nuclear translocation, laser cytometry, 2 h
Glucocorticoid receptor (Homo sapiens), sequence (P04150 whole entry, looked up, the tested form may be a part): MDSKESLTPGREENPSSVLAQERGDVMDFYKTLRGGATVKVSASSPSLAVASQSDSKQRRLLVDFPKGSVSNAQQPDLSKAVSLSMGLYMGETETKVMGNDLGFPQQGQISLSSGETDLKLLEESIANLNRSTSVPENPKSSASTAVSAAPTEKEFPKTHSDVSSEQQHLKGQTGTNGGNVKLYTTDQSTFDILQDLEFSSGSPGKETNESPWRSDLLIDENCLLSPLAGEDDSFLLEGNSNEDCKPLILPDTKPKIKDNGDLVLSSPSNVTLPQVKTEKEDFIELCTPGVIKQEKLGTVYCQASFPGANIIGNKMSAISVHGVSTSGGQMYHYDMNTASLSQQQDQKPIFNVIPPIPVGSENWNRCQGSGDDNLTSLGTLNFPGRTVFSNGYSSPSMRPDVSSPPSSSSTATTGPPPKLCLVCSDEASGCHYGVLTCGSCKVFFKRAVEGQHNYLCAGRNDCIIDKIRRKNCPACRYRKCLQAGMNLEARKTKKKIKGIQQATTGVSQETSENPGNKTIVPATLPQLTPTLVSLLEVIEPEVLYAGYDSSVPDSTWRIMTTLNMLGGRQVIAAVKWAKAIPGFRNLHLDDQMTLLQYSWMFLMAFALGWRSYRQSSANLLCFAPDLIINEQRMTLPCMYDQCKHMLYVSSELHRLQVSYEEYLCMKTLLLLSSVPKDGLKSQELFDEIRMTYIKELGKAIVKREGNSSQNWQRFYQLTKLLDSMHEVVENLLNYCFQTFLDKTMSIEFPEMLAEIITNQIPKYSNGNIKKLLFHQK

[6] = biological target: Glucocorticoid receptor (Homo sapiens) (UniProt P04150); experiment: GR-EFC Redistribution (AID 451; calls by dose curve; also: potency is read from the fitted curve at half-maximal effect); conditions: CHO-K1 GR-EFC translocation, beta-gal luminescence, 2 h
Method in brief: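 CHO-K1 cells expressing nuclear EA and GR-ED fragments of b-gal; compounds titrated up to 46 uM final, 2 h at 37 C. GR nuclear translocation read as complemented b-gal luminescence after 1 h RT detection.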

[7] = biological target: Mitogen-activated protein kinase 10 (Mus musculus) (UniProt Q61831); experiment: JNK3 AlphaScreen Assay (AID 530; active = well fitted curve in either direction with a large enough effect, not every such curve was filed as active;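 also: kinase came from lysate of stimulated human HepG2 cells; signal reports phosphorylation of biotinylated GST-cJun 1-79 at Ser73 with 10 µM ATP; % is scaled to controls: 0 for no effect and ±100 for the full control effect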); conditions: JNK3 lysate, c-Jun phosphorylation; series mostly up to 57.1 µM
Method in brief: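 Activity was read by AlphaScreen after JNK3-containing HepG2 lysate (cytokine pre-activated) phosphorylated biotinylated GST-cJun with 10 uM ATP at room temperature. Phospho-Ser73 cJun antibody with Protein-A acceptor beads provided detection.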

[8] = qHTS Assay for Identification of Small Molecule Agonists for Hypoxia Response Element Signaling Pathway (AID 914; active = well fitted activation curve with a large enough effect in the signal ratio, with a control signal flat, not every such curve was filed as active; the % refers to the signal ratio; also: potency is read from the fitted curve at half-maximal effect); conditions: ME-180 HRE-bla reporter, beta-lactamase ratio, CoCl2, 17 h; activation: stronger effect = higher value
Method in brief: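 HRE-bla ME-180 assay for agonist-like enhancement of an EC50 CoCl2 stimulus: 17 h at 37 degrees Celsius, CCF4 for 2.5 h, ratiometric 460/530 nm signal converted to %Activity and fitted to AC50.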

[9] = qHTS Assay for Lipid Storage Modulators (AID 1519; calls by dose curve); conditions: Drosophila S3 cells, BODIPY lipid droplet/cell ratio, laser cytometry, cells loaded with oleic acid; for activity change, negative = inhibition: at 57.5 µM (top of the series)
Method in brief: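 Cells seeded at 5,000 per well were treated with compounds over a concentration series and loaded with oleic acid (400 uM, as added). Lipid droplet fluorescence (488 nm excitation, 500-530 nm channel) was read by laser-scanning cytometry and normalized to 20 uM Triacsin C.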

[10] = biological target: Dual specificity protein kinase CLK4 (Homo sapiens) (UniProt Q9HAZ1); experiment: qHTS Assay for Inhibitors of CDC-like Kinase 4 (ADP-Glo Assay) (AID 1771); conditions: recombinant CLK4, ADP-Glo luminescence; series mostly up to 80 µM; also: nearly all actives have a fitted effect of over 70% in size; also: potency is read from the fitted curve at half-maximal effect
Dual specificity protein kinase CLK4 (Homo sapiens), sequence (Q9HAZ1 whole entry, looked up): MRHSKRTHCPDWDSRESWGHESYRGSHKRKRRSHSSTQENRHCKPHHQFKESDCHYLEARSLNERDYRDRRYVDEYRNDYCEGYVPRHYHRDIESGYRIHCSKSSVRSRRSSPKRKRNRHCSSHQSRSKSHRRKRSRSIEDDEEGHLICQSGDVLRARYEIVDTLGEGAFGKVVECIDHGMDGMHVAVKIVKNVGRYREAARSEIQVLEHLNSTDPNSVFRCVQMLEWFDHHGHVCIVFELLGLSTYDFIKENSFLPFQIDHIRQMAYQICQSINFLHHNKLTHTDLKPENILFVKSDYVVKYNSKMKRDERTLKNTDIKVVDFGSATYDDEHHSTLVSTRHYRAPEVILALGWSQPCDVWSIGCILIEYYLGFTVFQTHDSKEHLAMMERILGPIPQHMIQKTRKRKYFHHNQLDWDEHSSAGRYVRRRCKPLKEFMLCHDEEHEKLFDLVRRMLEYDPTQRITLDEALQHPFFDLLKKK
Method in brief: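 ADP production was read by ADP-Glo luminescence after residual ATP depletion, following 1 h room-temperature reaction of 25 nM Clk4, 1 uM ATP and 100 uM RS peptide with MgCl2, EGTA, DTT and Triton X-100.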

[11] = biological target: Dual specificity protein kinase CLK4 (Homo sapiens) (UniProt Q9HAZ1); experiment: qHTS Assay for Inhibitors of CDC-like Kinase 4 (ADP-FP Assay) (AID 1795); conditions: Transcreener ADP fluorescence polarization; series mostly up to 50 µM; also: nearly all actives have a fitted effect of over 60% in size; also: potency is read from the fitted curve at half-maximal effect
Method in brief: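 Recombinant Clk4 (6.25 nM) phosphorylated 100 uM RS repeat peptide with 1 uM ATP in 25 mM Tris pH 7.5, 10 mM MgCl2, 0.5 mM EGTA, 2.5 mM DTT, 0.01% Triton X-100 for 1 h. ADP was detected by Transcreener ADP2 competitive fluorescence polarization after 30 min at room temperature.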

[12] = biological target: Ubiquitin carboxyl-terminal hydrolase 1 (Homo sapiens) (UniProt O94782); experiment: Inhibitors of USP1/UAF1: Pilot qHTS (AID 504865); conditions: purified USP1/UAF1, Ub-rhodamine cleavage fluorescence; series mostly up to 54.9 µM;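 also: rhodamine fluorescence freed from ubiquitin-rhodamine substrate followed over time; top concentration of the series differs between compounds; % is scaled to controls: 0 for no effect and ±100 for the full control effect; nearly all actives have a fitted effect of over 35% in size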
Ubiquitin carboxyl-terminal hydrolase 1 (Homo sapiens), sequence (O94782 whole entry, looked up): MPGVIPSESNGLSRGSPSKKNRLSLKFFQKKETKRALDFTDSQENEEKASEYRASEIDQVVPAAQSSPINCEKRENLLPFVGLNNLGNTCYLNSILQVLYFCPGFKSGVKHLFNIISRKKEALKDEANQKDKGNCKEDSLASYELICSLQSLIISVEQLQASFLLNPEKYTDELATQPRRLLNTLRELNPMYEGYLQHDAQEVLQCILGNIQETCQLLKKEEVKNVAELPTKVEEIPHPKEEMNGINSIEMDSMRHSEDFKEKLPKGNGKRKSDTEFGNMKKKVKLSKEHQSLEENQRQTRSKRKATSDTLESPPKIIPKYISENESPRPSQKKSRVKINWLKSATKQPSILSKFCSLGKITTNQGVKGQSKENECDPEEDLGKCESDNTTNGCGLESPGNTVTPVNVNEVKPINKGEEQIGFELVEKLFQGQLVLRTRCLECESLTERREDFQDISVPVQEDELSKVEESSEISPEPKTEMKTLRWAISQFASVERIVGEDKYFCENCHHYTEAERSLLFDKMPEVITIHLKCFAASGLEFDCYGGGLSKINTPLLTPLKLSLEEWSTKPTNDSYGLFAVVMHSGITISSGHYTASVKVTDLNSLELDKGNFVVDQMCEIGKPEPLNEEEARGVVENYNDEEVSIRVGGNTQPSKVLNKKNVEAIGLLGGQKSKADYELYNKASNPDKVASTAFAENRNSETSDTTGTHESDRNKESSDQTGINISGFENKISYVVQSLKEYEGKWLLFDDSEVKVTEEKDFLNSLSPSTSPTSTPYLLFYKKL
Method in brief: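 USP1/UAF1 complex at 1 nM preincubated 15 min at room temperature with compound, then Ub-Rho substrate added at 150 nM final. Fluorescence (480/540 nm) read kinetically in 50 mM HEPES pH 7.8, 0.5 mM EDTA, 1 mM TCEP, 0.1 mg/ml BSA, 0.01% Tween-20.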

[13] = Primary qHTS for small molecule stabilizers of the endoplasmic reticulum resident proteome: Secreted ER Calcium Modulated Protein (SERCaMP) assay (AID 1508630); conditions: SH-SY5Y GLuc-SERCaMP (Gaussia luciferase released on ER calcium loss) secretion, thapsigargin, luminescence; series mostly up to 38.4 µM; also: % is scaled to controls: 0 for no effect and ±100 for the full control effect
Method in brief: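 The SH-SY5Y reporter protocol was run at 3 concentrations up to 38.3 uM (primary) or 11 concentrations (follow-up): 16 h compound, 100 nM thapsigargin for 4 h, then extracellular luciferase luminescence.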

[14] = biological target: 3',5'-cyclic-AMP phosphodiesterase 4B (Homo sapiens) (UniProt Q07343); experiment: qHTS Assay for Inhibitors of PDE-IV (AID 607; active = well fitted activation curve with a large enough effect in the main read-out, with a control signal flat, not every such curve was filed as active; also: % of control where 0% means no effect); conditions: HEK293 ACTOne CNG channel cells, membrane potential fluorescence; series mostly up to 22.9 µM
3',5'-cyclic-AMP phosphodiesterase 4B (Homo sapiens), sequence (Q07343 whole entry, looked up): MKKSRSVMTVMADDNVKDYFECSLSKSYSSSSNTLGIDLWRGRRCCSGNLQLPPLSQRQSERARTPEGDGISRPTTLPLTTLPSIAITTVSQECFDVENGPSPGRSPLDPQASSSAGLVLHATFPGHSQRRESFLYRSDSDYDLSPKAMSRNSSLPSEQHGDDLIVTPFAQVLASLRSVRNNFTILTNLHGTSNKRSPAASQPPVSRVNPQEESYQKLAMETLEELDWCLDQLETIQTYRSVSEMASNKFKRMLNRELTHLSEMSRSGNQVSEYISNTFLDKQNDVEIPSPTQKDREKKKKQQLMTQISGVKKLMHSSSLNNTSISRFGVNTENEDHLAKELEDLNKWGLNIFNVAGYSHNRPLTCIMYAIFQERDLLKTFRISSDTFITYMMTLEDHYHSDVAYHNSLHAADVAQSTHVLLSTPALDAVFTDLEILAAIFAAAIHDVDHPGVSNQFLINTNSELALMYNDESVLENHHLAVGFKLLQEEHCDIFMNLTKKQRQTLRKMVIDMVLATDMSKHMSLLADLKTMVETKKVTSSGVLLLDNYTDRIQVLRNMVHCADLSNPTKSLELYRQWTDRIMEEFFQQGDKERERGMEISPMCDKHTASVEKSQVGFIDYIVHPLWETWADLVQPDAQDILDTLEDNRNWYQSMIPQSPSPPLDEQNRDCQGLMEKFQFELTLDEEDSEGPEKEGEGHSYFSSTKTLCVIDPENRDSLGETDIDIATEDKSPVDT
Method in brief: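 ACTOne HEK293 cells carry a modified cAMP-gated CNG channel and express endogenous PDE4; plated 1000 cells/well, compounds up to 22.9 uM final. Membrane-potential dye fluorescence (ex 535/em 590) was read; parental cells received 10 uM forskolin + 100 uM RO 20-1724.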

[15] = biological target: Dual specificity protein kinase CLK4 (Homo sapiens) (UniProt Q9HAZ1); experiment: qHTS Assay for Inhibitors of CDC-like Kinase 4 (Kinase-Glo Assay) (AID 1770); conditions: recombinant Clk4, Kinase-Glo ATP depletion luminescence; series mostly up to 66.7 µM; also: potency is read from the fitted curve at half-maximal effect; nearly all actives have a fitted effect of over 65% in size
Method in brief: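 25 nM Clk4 with 100 uM RS repeat peptide and 1 uM ATP (final) in Tris pH7.5, 10 mM MgCl2, 4.5 h at room temperature. Remaining ATP measured by Kinase-Glo luciferase luminescence.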

[16] = Stat Signaling Pathway (AID 446; active = well fitted curve in either direction with a large enough effect, not every such curve was filed as active); conditions: ME-180 (cervical carcinoma) SIE beta-lactamase reporter, IL-6 stimulated, 5 h; at 7.69 µM (top of the series) unless noted
Method in brief: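 Compound effects on IL-6-induced STAT reporter activity were measured in ME-180 cells. After overnight culture, cells were co-treated with 40 pM IL-6 for 5 hrs before beta-lactamase substrate loading at room temperature.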

[17] = biological target: Cytochrome P450 3A4 (Homo sapiens) (UniProt P08684); experiment: qHTS Assay for Activators of Cytochrome P450 3A4 (AID 885); conditions: recombinant CYP3A4, Luciferin-PPXE luminescence, 60 min; series mostly up to 57.1 µM; also: nearly all actives have a fitted effect of over 65% in size
Cytochrome P450 3A4 (Homo sapiens), sequence (P08684 whole entry, looked up): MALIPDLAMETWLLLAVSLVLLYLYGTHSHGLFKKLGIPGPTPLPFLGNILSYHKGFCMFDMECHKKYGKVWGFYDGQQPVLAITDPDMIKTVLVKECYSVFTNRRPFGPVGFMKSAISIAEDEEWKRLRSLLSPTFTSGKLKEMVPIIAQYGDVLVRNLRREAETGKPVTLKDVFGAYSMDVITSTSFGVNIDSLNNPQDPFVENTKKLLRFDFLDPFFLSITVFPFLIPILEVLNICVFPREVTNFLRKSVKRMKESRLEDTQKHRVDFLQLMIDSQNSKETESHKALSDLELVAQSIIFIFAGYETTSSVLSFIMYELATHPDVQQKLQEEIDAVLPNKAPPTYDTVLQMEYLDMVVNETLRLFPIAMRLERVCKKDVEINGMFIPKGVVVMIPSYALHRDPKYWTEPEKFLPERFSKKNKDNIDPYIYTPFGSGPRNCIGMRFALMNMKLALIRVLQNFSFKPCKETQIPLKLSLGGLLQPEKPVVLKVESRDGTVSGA
Method in brief: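 CYP3A4 activity: Luciferin-PPXE O-dealkylation, 25uM substrate, 200mM KPO4, RT throughout. Read-out is luciferase luminescence; higher values reflect activation.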

[18] = measured here: cell count channel max response
[19] = measured here: lipid channel max response

CN(C)c1ncc2nc(-c3ccccc3)c(=O)n(-c3ccccc3)c2n1
Potency [1]: > 11.4 µM (inactive)
activity change, negative = inhibition [2]: 15.6% (inactive)
Potency [3]: 0.398 µM (active)
activity change, negative = inhibition [4]: 23.9% (inactive)
Potency [5]: > 9.22 µM (inactive)
Potency [6]: > 46 µM (inactive)
outcome [7]: inactive
Potency [8]: 0.631 µM (active)
activity change, negative = inhibition [9]: -3.18% (inactive)
max response [9, 18]: 22.5%
max response [9, 19]: 15.8%
Potency [10]: inactive
Potency [11]: inactive
Potency [12]: inactive
Potency [13]: inactive

Cc1cnc(CNc2ncnc3ccc(-c4c(C)noc4C)cc23)cn1
Potency [1]: > 11.4 µM (inactive)
activity change, negative = inhibition [2]: 12.8% (inactive)
Potency [6]: > 46 µM (inactive)
Potency [14]: inactive
Potency [8]: 3.98 µM (active)
activity change, negative = inhibition [9]: 0.208% (inactive)
max response [9, 18]: 8.76%
max response [9, 19]: 7.19%
Potency [15]: 2.51 µM (active)
Potency [11]: 3.55 µM (active)
Potency [12]: inactive
Potency [13]: inactive

COc1ccc(-n2c(=O)cnc3cnc(N4CCOCC4)nc32)cc1
Potency [1]: > 11.4 µM (inactive)
activity change, negative = inhibition [2]: 4.95% (inactive)
activity change, negative = inhibition [4]: 1.82% (inactive)
activity, negative = inhibition [16]: -10.3% (inactive)
Potency [5]: > 9.22 µM (inactive)
Potency [6]: > 46 µM (inactive)
outcome [7]: inactive
Potency [14]: inactive
activity change, negative = inhibition [9]: 6.91% (inactive)
max response [9, 18]: 0.0679%
max response [9, 19]: 8.45%
Potency [15]: 28.2 µM (active)
Potency [12]: inactive
Potency [13]: inactive

CCNc1ncc2nc(C)c(=O)n(Cc3ccc(F)cc3)c2n1
Potency [1]: > 11.4 µM (inactive)
activity change, negative = inhibition [2]: -0.98% (inactive)
Potency [3]: 1.58 µM (active)
activity change, negative = inhibition [4]: -0.858% (inactive)
activity, negative = inhibition [16]: -2.29% (inactive)
Potency [5]: > 9.22 µM (inactive)
Potency [6]: > 46 µM (inactive)
outcome [7]: inactive
Potency [14]: inactive
Potency [17]: inactive
activity change, negative = inhibition [9]: 3.29% (inactive)
max response [9, 18]: 23.4%
max response [9, 19]: 24.2%
Potency [10]: 15.8 µM (active)
Potency [11]: inactive
Potency [12]: inactive
Potency [13]: inactive

CC(=O)NCCNc1nc(-c2cccnc2)nc2ccccc12
Potency [1]: > 11.4 µM (inactive)
activity change, negative = inhibition [2]: 5.7% (inactive)
activity change, negative = inhibition [4]: 0.668% (inactive)
activity, negative = inhibition [16]: 1.25% (inactive)
Potency [5]: > 46 µM (inactive)
Potency [6]: > 46 µM (inactive)
outcome [7]: inactive
Potency [14]: inactive
activity change, negative = inhibition [9]: 5.64% (inactive)
max response [9, 18]: 21.4%
max response [9, 19]: 27.2%
Potency [15]: 25.1 µM (active)
Potency [12]: inactive
Potency [13]: inactive

CNc1cc(-c2ccccc2CN(C)C)ncn1
Potency [1]: > 11.4 µM (inactive)
activity change, negative = inhibition [2]: 6.89% (inactive)
Potency [3]: 31.6 µM (active)
activity change, negative = inhibition [4]: -0.773% (inactive)
activity, negative = inhibition [16]: -3.02% (inactive)
Potency [5]: > 46 µM (inactive)
Potency [6]: > 46 µM (inactive)
outcome [7]: inactive
Potency [14]: inactive
activity change, negative = inhibition [9]: 2.26% (inactive)
max response [9, 18]: 7.6%
max response [9, 19]: 8.03%
Potency [10]: inactive
Potency [11]: inactive
Potency [12]: inactive
Potency [13]: inactive
